Hit rate of the full screen: of about 2,100 compounds, about 760 (36%) were called active. A selection follows. Unmarked numbers belong to inactive results.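 How the source made its calls: active means thallium-flux fluorescence traces judged by eye to show enhanced or reduced glutamate response, manual score 1 or -1, so both directions (some results past the limit were not filed as active); inactive means the rest, including fluorescent or raised-baseline compounds.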
Experiment: non-GIRK thallium flux modulation in mGlu8 cells, confirmation, counter-screen for GIRK activator project, cell-based, HEK-293 rmGlu8, no GIRK (AID 623868);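 further: extra codes mark interference with 3 for fluorescent and 4 for baseline rise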
Conditions: thallium flux fluorescence, at 10 µM, actives lie on both sides, codes: 1 enhancer, -1 blocker, 0 none, thallium stimulus containing EC20 glutamate

SMILES | manual score
Cc1ccc(C)c(C(=O)c2c(C)nc3sccn23)c1 | 0
O=C1c2ccccc2C(=O)N1Nc1ccccc1 | 0
Cc1cc(NC(=O)CSc2nc(C3CC3)nc3sc(C)c(C)c23)no1 | 1 (active)
Cc1cccc(C)c1NC(=S)NC(=O)CCc1ccccc1 | 1 (active)
Cc1ccccc1CNS(=O)(=O)c1ccc2c(c1)OCCO2 | 0
COc1cc(/C=C(\C#N)C(=O)Nc2cccnc2)ccc1OC(C)C | 0
COc1ccc(-n2ncc3c(NCc4cccs4)ncnc32)cc1 | 0
C/C(=N\NC(=O)c1csc(C)c1C)c1ccc(Cl)s1 | 1 (active)
CS(=O)(=O)c1ccc2nc(NC(=O)C3C4C=CC(C4)C3C(=O)O)sc2c1 (configuration not stated) | 0
O=C1c2ccccc2NC(c2ccc(-c3ccc(Br)cc3)o2)N1O (configuration not stated) | 1 (active)
O=C1/C(=C/c2ccc(N3CCCC3)cc2)NC(=S)N1C1CC1 | 3
COc1cc(NC(=O)C(=O)NNC(=O)C2CCCCC2)c(OC)cc1Cl | 1 (active)
C=CCn1c(SCC(=O)Nc2sc(C)c(C)c2C(=O)OCC)nnc1-c1sc(N)nc1C | -1 (active)
Cc1cccc(C(=O)CC(=O)c2cc(Cl)ccc2O)c1 | 0.5
CCCn1c(SCc2nc3sc(C)c(C)c3c(=O)[nH]2)nc2ccccc2c1=O | 1 (active)
CCOc1ccc(NC(=O)Nc2cc(C)ccc2OC)cc1 | 0
CCN(CC)C(=O)CSc1nnc(NC(=O)CCc2ccccc2)s1 | 0
CC(C)(C)NC(=O)C(=O)NNC(=O)c1ccc(C(C)(C)C)cc1 | 1 (active)
Cc1c(C(=O)O)[nH]c2c1C(=O)CC(c1ccc(Cl)cc1)C2 (configuration not stated) | 0
CCCCn1c(SC(C)C(N)=O)nc2cc(C(=O)OC)ccc2c1=O (configuration not stated) | 1 (active)
O=c1c2c(nc3c(-c4cccc(Br)c4)c[nH]n13)CCCC2 | 0
COC(=O)c1ccc(CSc2ccc3nnc(-c4ccccc4)n3n2)o1 | -1 (active)
CNC(=S)N=Nc1c(O)[nH]c2ccc(C(C)C)cc12 | 1 (active)

SMILES | manual score
Cc1nc2nc(Cc3ccccc3)[nH]n2c(=O)c1Cc1ccccc1 | 0
COc1ccc(-c2nnc(NC(=O)c3ccc(F)cc3)o2)cc1 | 1 (active)
COc1ccc2[nH]c(C)c(C(=O)CN3CC(C)OC(C)C3)c2c1 (configuration not stated) | 0
S=C(Nc1cccc(Cl)c1)Nc1cccc2cnccc12 | 0
C=C(C)CNC(=S)Nc1nc2c(cc1C(=O)OCC)CCCC2 | 1 (active)
Cn1c2ccccc2c2cc(C(=O)NNS(=O)(=O)c3ccc(F)cc3)sc21 | 0.5
CSc1ccc(S(=O)(=O)NCc2ccccc2Cl)cc1 | 0
O=C(CSc1ccccc1)N(c1ccc(Br)cc1)c1nccs1 | 0
CCN(CC)CCCN1C(=O)c2oc3ccccc3c(=O)c2C1c1cccs1 (configuration not stated) | 1 (active)
CN1C=CC2=C(C#N)C(N)C(C#N)(C#N)[C@H](c3ccccc3)[C@H]2C1 (some centres not stated) | 3
Cc1c(C(=O)NC(=S)Nc2ccccc2N2CCCC2)cccc1[N+](=O)[O-] | 1 (active)
CCCCN(CCCC)C(=O)CSc1nnc2n(C)c(=O)c3c4c(sc3n12)CCCC4 | -1 (active)
CCc1ccc(-c2nc(CN3CCC(C(=O)NCc4ccco4)CC3)c(C)o2)cc1 | 0
CCOC(=O)N1CCN(c2ccc3nnnn3n2)CC1 | 0
NC(=O)c1noc(C(=O)N(CC(=O)NC2CCCC2)Cc2ccc3c(c2)OCO3)c1N | 0
CCCN1C(=O)/C(=C/c2ccc(N3CCCC3)c(C)c2)NC1=S | 3
CCOCc1c(C(=O)OCC(=O)Nc2ccc(C)c(S(=O)(=O)N(C)C)c2)oc2ccccc12 | 0
O=C(NC(=S)Nc1cc([N+](=O)[O-])ccc1Cl)c1ccccc1 | 0
C=CCn1c(-c2cccs2)nc2ccccc21 | 0
S=c1[nH]ccn1-c1cccc(Cl)c1 | 0
COc1ccc2nc3oc(C(=O)Nc4ccc(OC)c(OC)c4)cc3cc2c1 | 0
O=C(Nc1ccc(SC(F)F)cc1)C12CCC(CC1)C2 | 0
C=C(C)C1CC=C(C)/C(=N/NC(=S)Nc2ccccc2)C1 (configuration not stated) | 0

SMILES | manual score
COC(=O)c1sccc1NC(=O)CSc1ccccc1NS(=O)(=O)c1ccc(Cl)cc1 | 0.5
O=C1NC(=S)SC1=C1CCCCCC1 | 1 (active)
O=c1[nH]c2ccccc2n1CCC1CCCCC1 | 0
COC(=O)c1cc(=O)n(CCc2ccc(OC)cc2)c(=Nc2ccc(F)c(Cl)c2)s1 | 0
CCOC(=O)C(CCCCOc1cccc(CC)c1)C(=O)OCC | 0
O=C(Nc1ccc(Cl)cc1)NC1CCCCC1Cc1ccco1 (configuration not stated) | 0
CCCCC(=O)Nc1ncc2c(n1)CC(C)(C)CC2=O | 0
C/C(=N/NC(=S)Nc1ccccc1)c1ccc2c(c1)OCO2 | 1 (active)
COc1ccc(C2c3ccc4ccccc4c3Oc3ncn(CCN4CCOCC4)c(=N)c32)cc1 (configuration not stated) | 0
O=C(NC(=S)Nc1ccccn1)c1cc(-c2ccccc2)nc2ccccc12 | 1 (active)
Cc1ccc(C(=O)NC2(C(F)(F)F)N=C3SCCN3C2=O)cc1 (configuration not stated) | 0
Oc1[nH]c2ccccc2c1N=Nc1nc2ccccc2s1 | 1 (active)
Clc1ccc(Cl)c(OCc2cc(-c3ccccc3Cl)on2)c1 | 0
CC(C)CCn1c(S(=O)(=O)O)nc2ccccc21 | 0
Cc1cc(C)nc(Sc2ncnc3sc4c(c23)CCC4)n1 | 1 (active)
CN(C(=O)c1cccnc1)c1nnc(-c2cnccn2)s1 | 0
CCCCNC(=S)NC(=O)c1ccc(Cl)cc1Cl | 1 (active)
OC(CN1C2=NCCCN2c2ccccc21)c1ccc(Br)cc1 (configuration not stated) | 0
Cc1ccc(C)c2[nH]c(=O)c(CN(CCN3CCCC3)C(=O)Nc3ccc(F)cc3)cc12 | 0
CN(C)CCNC(=O)c1ccc2c(c1)N(Cc1ccc(F)cc1)CCS2 | 0
CC1CCCCC1NC(=S)Nc1ccc(SC(F)F)cc1 (configuration not stated) | 0
